Bioassay records: PubChem, several laboratories
Hits are enriched below; roughly 28% of the tested compounds scored in any of these assays.
CYP2C19 inh – blocks human cytochrome P450 2C19; P33261; CYP2C19 Supersomes, luciferin-H EGE luminescence, 30 min; inhibition, % at 5 µM; 21% of 96,000 active; AID 778;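 active = CYP2C19 inhibition above a set limit at 5 µM in the primary screen, cut at about 50% in these data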;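 also: plate controls were negative control wells for no effect and 2.5 mM tranylcypromine positive control for full effect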
CYP2C9 inh – human CYP2C9 inhibition | CYP2C9 Supersomes, luciferin-H conversion, luminescence | inhibition, % at 5 µM | 20% of 96,000 active | AID 777;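 active = blocking of liver enzyme CYP2C9 beyond about 50% at 5 µM, limit read from the data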
CYP2C19 activ – cytochrome P450 2C19 (human) activation; activation factor at 5 µM; AID 1025; 96,000 tested, under 10 active; P33261; recombinant CYP2C19, luciferin-H EGE luminescence; stronger effect = higher value; 0 = fully inhibited enzyme, 1 = untreated enzyme;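 active = activation factor of at least 2 at 5 µM in the primary screen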;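 also: 0 = wells with 2.5 mM tranylcypromine and 1 = vehicle-only wells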
D1 mod – allosteric modulators of human D1 dopamine receptor; P21728; HEK293 D1, CRE-luciferase, dopamine EC30 potentiation; actives deviate in either direction; B-score at 10 µM; 5.9% of 58,000 active; AID 641;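 active = luminescence count or its row- and column-corrected plate score outside the 99.7% band of the plate's sample wells, on either side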
Target sequence (P21728 whole entry, looked up): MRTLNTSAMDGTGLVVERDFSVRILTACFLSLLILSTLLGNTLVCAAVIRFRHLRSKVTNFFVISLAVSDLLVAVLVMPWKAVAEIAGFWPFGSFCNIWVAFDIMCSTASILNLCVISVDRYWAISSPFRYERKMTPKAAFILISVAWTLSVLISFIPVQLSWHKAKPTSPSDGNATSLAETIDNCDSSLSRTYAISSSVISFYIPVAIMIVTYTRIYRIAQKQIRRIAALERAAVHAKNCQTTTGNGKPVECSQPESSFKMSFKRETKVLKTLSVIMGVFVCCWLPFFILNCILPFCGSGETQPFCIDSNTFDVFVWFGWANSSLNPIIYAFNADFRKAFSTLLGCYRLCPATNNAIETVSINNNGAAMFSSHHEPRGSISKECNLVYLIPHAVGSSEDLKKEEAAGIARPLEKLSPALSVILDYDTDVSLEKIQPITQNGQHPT
DAT uptake mod – human DAT dopamine uptake with cocaine, either direction; Q01959; LLC-PK1 hDAT cells, [14C]-dopamine uptake with cocaine IC80; actives deviate in either direction; B-score at 10 µM; 1.3% of 110,000 active; AID 449768;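 active = Z score or B-score, a plate-position-corrected score, falls beyond the plate's 99.7% confidence bounds, in either direction; inactive = both scores lie inside the 99.7% bounds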;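 also: scored against the spread of the other compound wells on the same plate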
CYP2C9 act – increases human cytochrome P450 2C9 activity. recombinant CYP2C9, luciferin-H conversion, luminescence; stronger effect = higher value; factor 1 = untreated enzyme, 0 = blocked. activation factor at 5 µM. 1.4% of 96,000 active. AID 1024;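 active = activation factor of 2 or more for CYP2C9 at a 5 µM dose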;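 also: 0 = sulfaphenazole-blocked wells and 1 = vehicle-only wells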
Active calls of the source: *; · = no result given.

SMILES	CYP2C19 inh	CYP2C9 inh	CYP2C19 activ	D1 mod	DAT uptake mod	CYP2C9 act
Cn1cccc1Cc1nnc(SCC(=O)Nc2ccc(F)cc2F)n1-c1ccc(F)cc1	51.9*	57.9*	0.5	1.03	-8.37*	0.4
O=C(O)C1=C[C@@H](c2coc3ccccc3c2=O)C[C@@H](OCCCCO)O1	·	·	·	·	-0.526	·
Cc1ccc(OCC(=O)Nc2ccc(S(=O)(=O)Nc3onc(C)c3C)cc2)cc1	-2.3	11.9	1	-0.902	0.388	0.9
C=CCn1c(=O)c2ccccc2n2c(SCc3csc(-c4ccccc4)n3)nnc12	29.4	25.3	0.7	0.817	0.554	0.7
c1ccc(-n2ncc3c(N4CCN(c5ccccn5)CC4)nc(N4CCOCC4)nc32)cc1	17.9	24.6	0.8	-0.238	·	0.8
CCCCn1c(N)c(N(CCOC)C(=O)CSc2nc3ccc(C)cc3[nH]2)c(=O)[nH]c1=O	-13.1	-9.6	1.1	·	-0.367	1.1
O=C(C(=O)N1CCCc2ccccc21)c1c[nH]c2ccccc12	66.8*	-46.6	0.3	·	0.489	1.5
Cc1cc(OCC(=O)Nc2ccc3c(c2)OCCO3)ccc1Cl	17.0	14.8	0.8	-0.127	-0.745	0.9
CCOC(=O)N1CCN(C(=O)c2ccc(Cn3c(=S)[nH]c4cc5c(cc4c3=O)OCO5)cc2)CC1	·	·	·	-4.14*	-1.28	·
Cc1nnc(SCc2nnc(-c3ccccc3Br)o2)n1-c1ccccc1	81.7*	-95.6	0.2	·	-0.0213	2*
CSc1nc(N)nc(SCC(=O)C(C)(C)C)c1C#N	44.4	73.2*	0.6	·	-0.931	0.3
O=C(NC(Cc1c[nH]c2ccccc12)C(=O)O)c1ccco1 (stereo not given)	-2.5	46.5	1	·	-9.52*	0.5
O=C(COC(=O)[C@H](Cc1ccccc1)NC(=O)c1ccco1)NCc1ccccc1	70.9*	90.6*	0.3	·	-0.555	0.1
Cc1nn(-c2nc3ccccc3n2Cc2ccccc2)c2c1C(=O)CC(C)(C)C2	52.9*	66.4*	0.5	0.511	0.214	0.3
CCOC(=O)C1CCN(C(=O)CN(c2cc(OC)ccc2OC)S(=O)(=O)c2ccccc2)CC1	16.7	44.6	0.8	-0.63	1.39	0.6
COc1cccc(NC(=O)CCN2CCN(C)CC2)c1	11.3	-14.3	0.9	-0.0445	-1.45	1.1
CSc1nsc(SCCN2C(=O)c3ccccc3C2=O)n1	80.4*	52.3*	0.2	0.0914	-0.374	0.5
COc1ccc(CN2CCN(C(=O)CC(C)C)CC2)c2ccccc12	52.5*	9.8	0.5	0.242	-0.0273	0.9
COc1ccc(C(=O)/C=C/c2ccc(O)cc2)cc1	·	·	·	·	0.00202	·
CN(C)S(=O)(=O)c1cccc(NC(=O)Cn2cnc3ccccc3c2=O)c1	42.7	83.6*	0.6	·	0.137	0.2
CC(=O)Oc1cc2c(C(C)=O)coc2c2ccccc12	6.5	-21.1	0.9	-0.0202	0.0167	1.2
COC(=O)C1=C(C)N(Cc2ccc(OC)c(OC)c2)C(=O)C1	19.7	-2.6	0.8	·	1.08	1
COc1ccc(C2C=C(c3ccccc3)Nc3nc(CCCO)nn32)cc1 (stereo not given)	28.5	66.7*	0.7	-0.302	1.73	0.3
CC(NC(=O)C1CCCN(S(=O)(=O)c2cccs2)C1)c1ccccc1 (stereo not given)	58.8*	95.2*	0.4	0.0156	0.793	0
COc1cccc(CNS(=O)(=O)c2cc(Br)cc3c2N(C(C)=O)C(C)C3)c1 (stereo not given)	74.3*	-109.8	0.3	·	-0.0962	2.1*
SMILES	CYP2C19 inh	CYP2C9 inh	CYP2C19 activ	D1 mod	DAT uptake mod	CYP2C9 act
Cc1ccccc1C(C(=O)NC1CCCC1)N(C(=O)Cc1cccs1)c1ccc2c(c1)OCCO2 (stereo not given)	5.8	2.5	0.9	·	-0.53	1
CCCCOC(=O)c1cc(=O)[nH]c(=O)[nH]1	·	·	·	·	-0.14	·
Cc1nc2ccccc2cc1OCc1ccccc1	26.5	64.8*	0.7	·	·	0.4
Fc1cccc(CSc2nc3ncccc3[nH]2)c1	46.5	28.7	0.5	·	-0.703	0.7
COc1ccccc1NC(=O)C1CCCCC1	6.5	-64.3	0.9	0.576	0.117	1.6
Cc1ccc(S(=O)(=O)N2CCC(n3nnc4cc(C)ccc43)CC2)cc1	·	·	·	·	0.0806	·
O=C(Cc1ccc(Cl)cc1)NCC(=O)N1CCCC1	34.5	-6.3	0.7	0.15	1.13	1.1
CC(=O)N1CCc2cc(S(=O)(=O)NCCC3=CCCCC3)ccc21	·	·	·	-1.86	·	·
Cc1cc(C(=O)O)c(C)n1-c1ccccc1	21.8	64.6*	0.8	·	-1.14	0.4
O=C1c2ccccc2C(=O)N1SC1CCCCC1	24.8	82.3*	0.8	·	-0.824	0.2
Cc1ccc(-c2noc(C3CCCN(C(=O)c4ccc(F)cc4F)C3)n2)cc1 (stereo not given)	22.3	39.4	0.8	0.107	0.015	0.6
COc1cccc(C(=O)/C=C/c2ccc(SC)cc2)c1	92.2*	39.7	0.1	·	-1.16	0.6
CCOc1ncccc1C(=O)N1CCN(Cc2ccc3c(c2)OCO3)CC1	82.5*	54.7*	0.2	·	-0.00392	0.5
CC(C)C(C(=O)N1CCOCC1)N1C(=O)c2ccccc2C1=O (stereo not given)	13.9	13.8	0.9	-1.24	0.5	0.9
O=C(Oc1cccnc1)c1cccc(Cl)c1	1.3	-3.5	1	0.05	0.0532	1
COc1cc2[nH]c(-c3cccc(F)c3)cc(=O)c2cc1OC	·	·	·	·	1.32	·
COC(=O)Oc1ccc(/C=N/NC(=O)CN(c2ccccc2Cl)S(C)(=O)=O)cc1OC	33.7	62.8*	0.7	·	-0.00357	0.4
CS(=O)(=O)N(CC(=O)NCCc1ccccc1)C1CCCCC1	24.0	4.5	0.8	·	1.56	1
CCc1cccc2c(C(=O)COC(=O)c3nn(C)c(=O)c4ccccc34)c[nH]c12	94.4*	87.5*	0.1	·	·	0.1
Cc1ccc(C)c(S(=O)(=O)NCC(=O)Nc2sc3c(c2C(N)=O)CCC(C)C3)c1 (stereo not given)	15.2	-1.0	0.8	·	1.46	1
O=S1(=O)C=C(Oc2ccc(F)cc2)c2ccccc21	81.4*	29.3	0.2	1.79	-1.26	0.7
CCN(Cc1ccccc1)S(=O)(=O)c1ccc2oc(C(=O)O)c(C)c2c1	2.5	98.5*	1	-0.22	0.418	0
Nc1nc(SCC(=O)Nc2ccccc2Sc2ccc(Cl)cc2)n[nH]1	100.4*	98.8*	0	·	-0.676	0
COc1cc(C(=O)COC(=O)Cc2cnc3sccn23)cc(OC)c1OC	9.4	-13.4	0.9	1.16	0.00287	1.1
Cc1nc2cc(NS(=O)(=O)c3c(C)c(C)cc(C)c3C)ccc2s1	·	·	·	·	1.81	·
Cc1cccc(NC(=S)NC(=O)CCc2ccccc2)c1	33.8	5.6	0.7	·	-0.226	0.9
Cc1ccc(N2C(=O)C(Cl)=C(N3CCN(C)CC3)C2=O)c(C)c1	·	·	·	·	-0.781	·
COc1ccc(C2C(C(C)=O)=C(C)N=c3s/c(=C\c4ccco4)c(=O)n32)c(OC)c1 (stereo not given)	52.6*	77.7*	0.5	-0.589	0.548	0.2
